Results filed as inconclusive are left out. Activity calls are given as the source filed them. The call rests on the fitted dose curve; in most records, active means well fitted inhibition curve with a large enough effect; inconclusive means small, poorly fitted or top-dose-only effect; inactive means flat fitted curve, though single readings scatter. Numbered stars: 1 amine (or outer) side, 2 acyl side, 3 side chain; on linkers, the order of the positions; unused ones are H or OH. Bridge positions count the residues as written; N and C are the ends. Square brackets hold non-standard residues; d marks the D form. Peptide text beside a SMILES is read from it. * marks the point of attachment. ξ: configuration not given here. ΔAla(Z-3-ureido) = NC(=O)N/C=C(\N)C(=O)O; ξDab(CH2SO3H) = NC(CCNCS(=O)(=O)O)C(=O)O; X2 = NC1=NC(O)CC(C(N[*:1])C(=O)[*:2])N1; Heptanoyl(6-Me) = CC(C)CCCCC(=O)*; ξβ3hOrn = NCCCC(N)CC(=O)*; Orn = NCCC[CH](N)C(=O)O; Dab = NCC[CH](N)C(=O)O; Dap = NC[CH](N)C(=O)O

The text below walks through data of PubChem BioAssay (NCATS).

What all share (test): qHTS profiling for inhibitors of Plasmodium falciparum proliferation (AID 504749); further: nearly all actives have a fitted effect of over 60% in size
Conditions in all cases: P. falciparum in erythrocytes, SYBR Green DNA, 72 h; series mostly up to 28.7 µM

In one experiment the test system is 7G8. In outline: (§1)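 Quantitative HTS: compounds pinned into medium, infected erythrocytes added (0.3% parasitemia, 2.5% hematocrit), 72 h culture at 37 C under 5% CO2. Saponin/Triton lysis with SYBR Green I, overnight RT, then fluorescence read.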
A further experiment has as its system AA1029. In outline: as §1
In a further experiment the test system is C2A. In outline: as §1
The subject of a further experiment is CP192. In outline:
as §1

The subject of a further experiment is CP194. The method in brief:
as §1

Another experiment relates to CP203. In outline: as §1
In a further experiment the test system is CP217. In outline: as §1
In a further experiment the test system is CP237. In outline: as §1
Another experiment concerns CP266. In outline:
as §1

Another experiment relates to CP268. The method in brief: as §1
In a further experiment the test system is CP269. In outline: as §1
For the next experiment, the system named is CP291. In outline: as §1
The test system of the next experiment is CP315. In outline: as §1
The next experiment relates to CP329. The method in brief:
as §1

The next experiment relates to DIV30. In outline:
as §1

The subject of another experiment is HB3. The method in brief:
as §1

The subject of another experiment is JCK. In outline: as §1
Another experiment relates to P94_40. The method in brief:
as §1

The test system of another experiment is PC26. The method in brief:
as §1

The next experiment concerns TAB109. In outline:
as §1
Potency means the concentration at half of the fitted maximal effect.

As to `NCCCC(N)CC(=O)NC1CNC(=O)C(C2CC(O)N=C(N)N2)NC(=O)/C(=C/NC(N)=O)NC(=O)C(CO)NC(=O)C(CO)NC1=O` (stereo not drawn) (ξβ3hOrn-[Dap]SS[ΔAla(Z-3-ureido)][X2]; lactam 1-C; configuration not given here), the Potency result in the experiment with 7G8, in the experiment with AA1029, in the experiment with C2A, in the experiment with CP192, in the experiment with CP194 and with CP203 was “inactive” throughout. The Potency result in the experiment with CP217, in the experiment on CP237, in the experiment with CP266, in the experiment on CP268, in the experiment on CP269 and with CP291 was “inactive” throughout. The Potency entry in the experiment with CP315, in the experiment with CP329, in the experiment with DIV30, in the experiment on HB3, in the experiment with JCK and in the experiment with P94_40 was “inactive” in each case. Also, the Potency result in the experiment with PC26 and in the experiment on TAB109 was “inactive” in each case.

With `CCC(Oc1ccccc1)C(=O)NC1C(=O)N2C1SC(C)(C)C2C(=O)O` (stereo unspecified), the Potency result in the experiment with 7G8, in the experiment on AA1029, with C2A, in the experiment on CP194, in the experiment with CP203 and in the experiment on CP217 was “inactive” each time. The Potency entry with CP237, in the experiment with CP266, with CP268, with CP269, in the experiment with CP291 and in the experiment with CP315 was “inactive” in each case. The Potency result in the experiment on CP329, with DIV30, with HB3, with JCK, with P94_40 and in the experiment with PC26 was “inactive” throughout. For the same compound, the Potency entry in the experiment with TAB109 was “inactive”.

On to `O=C(OCC1OC(OC(=O)c2cc(O)c(O)c(OC(=O)c3cc(O)c(O)c(O)c3)c2)[C@@H](OC(=O)c2cc(O)c(O)c(OC(=O)c3cc(O)c(O)c(O)c3)c2)C(OC(=O)c2cc(O)c(O)c(OC(=O)c3cc(O)c(O)c(O)c3)c2)C1OC(=O)c1cc(O)c(O)c(OC(=O)c2cc(O)c(O)c(O)c2)c1)c1cc(O)c(O)c(OC(=O)c2cc(O)c(O)c(O)c2)c1` (stereo partly specified), for which the Potency in the experiment with 7G8 was 2 µM (active); in the experiment with AA1029 it was 2.51 µM (active); in the experiment on C2A, 2.82 µM (active); in the experiment with CP192, 7.57 µM (active); in the experiment on CP194, 3.79 µM (active); in the experiment on CP203 it was 4.26 µM (active). Besides, the Potency was 3.55 µM (active) in the experiment with CP217; 2.51 µM (active) with CP237; 3.79 µM (active) in the experiment on CP266; 3.38 µM (active) with CP268; 1.9 µM (active) with CP269; 5.36 µM (active) with CP315. Further, the Potency was 4.26 µM (active) in the experiment on CP329; 5.36 µM (active) with DIV30; 2 µM (active) in the experiment on HB3; 10 µM (active) with JCK; 2.82 µM (active) in the experiment with P94_40; 7.57 µM (active) in the experiment on PC26. In addition, the Potency in the experiment with TAB109 is 2.82 µM (active).

As for `COc1ccc(-c2nc3ccc(C4=C(C)CC(=O)NN4)cc3[nH]2)cc1`, the Potency in the experiment on 7G8 was 8.91 µM (active). Besides, the Potency result with AA1029, with CP192, with CP217, in the experiment on CP266, in the experiment on CP291 and with CP315 was “inactive” throughout. For the same compound, the Potency result in the experiment on CP329, with HB3, in the experiment on JCK and in the experiment on P94_40 was “inactive” each time.

`CCOC(=O)C(CS)NCCN[C@@H](CS)C(=O)OCC` (stereo partly specified): the Potency entry in the experiment with 7G8, in the experiment on AA1029, in the experiment on C2A, with CP192, in the experiment with CP194 and with CP203 was “inactive” each time. For the same compound, the Potency entry with CP217, in the experiment on CP237, in the experiment with CP266, in the experiment on CP268, in the experiment on CP269 and in the experiment with CP291 was “inactive” each time. Also, the Potency entry with CP315, with CP329, in the experiment with DIV30, with HB3, in the experiment with JCK and in the experiment on P94_40 was “inactive” each time. Besides, the Potency entry with PC26 and in the experiment with TAB109 was “inactive” in each case.

`O=C(O)c1ccccc1-c1c2cc(Br)c(=O)c(Br)c-2oc2c(Br)c(O)c(Br)cc12`: the Potency result in the experiment with 7G8, in the experiment with AA1029, with C2A, in the experiment with CP192, with CP194 and in the experiment on CP203 was “inactive” throughout. The Potency entry in the experiment on CP217, in the experiment on CP237, in the experiment with CP268, with CP269, with CP291 and in the experiment with CP315 was “inactive” in each case. In addition, the Potency entry in the experiment with CP329, with DIV30, in the experiment with HB3, in the experiment with JCK, with P94_40 and with PC26 was “inactive” throughout. In the experiment with TAB109, the Potency entry was “inactive”.

With `CC(C)CC1NC(=O)C(CCCN)NC(=O)C(C(C)C)NC(=O)C2CCCN2C(=O)C(Cc2ccccc2)NC(=O)C(CC(C)C)NC(=O)C(CCCN)NC(=O)C(C(C)C)NC(=O)C2CCCN2C(=O)C(Cc2ccccc2)NC1=O` (stereo unspecified) (cyclo(FPV[Orn]LFPV[Orn]L); configuration not given here), the Potency in the experiment on 7G8 is 0.0003 µM (active); with AA1029 it was 0.0009 µM (active); in the experiment with C2A, 0.0025 µM (active); in the experiment with CP192, 0.0017 µM (active); with CP194, 0.0013 µM (active); in the experiment on CP203, 0.0013 µM (active). Also, the Potency is 0.0022 µM (active) with CP217; 0.0009 µM (active) in the experiment with CP237; 0.0019 µM (active) with CP266; 0.0135 µM (active) in the experiment on CP268; 0.0013 µM (active) with CP269; 0.0004 µM (active) in the experiment on CP291. The Potency in the experiment with CP315 is 0.0017 µM (active); in the experiment with CP329, 0.0019 µM (active); in the experiment on DIV30, 0.0004 µM (active); in the experiment with HB3, 0.0035 µM (active); with JCK, 0.0562 µM (active); with P94_40, 0.0004 µM (active). Moreover, the Potency in the experiment on PC26 and in the experiment on TAB109 was 0.0011 µM (active) in each case.

As to `CCC(C)C1NC(=O)C(CCNCS(=O)(=O)O)NC(=O)C(NC(=O)C(CCNCS(=O)(=O)O)NC(=O)C(NC(=O)C(CCNCS(=O)(=O)O)NC(=O)CCCCC(C)C)C(C)O)CCNC(=O)C(C(C)O)NC(=O)C(CCNCS(=O)(=O)O)NC(=O)C(CCNCS(=O)(=O)O)NC(=O)C(C(C)CC)NC1=O` (stereo unspecified) ({Heptanoyl(6-Me)}-[ξDab(CH2SO3H)]T[ξDab(CH2SO3H)][Dab][ξDab(CH2SO3H)]II[ξDab(CH2SO3H)][ξDab(CH2SO3H)]T; lactam 4-C; configuration not given here), the Potency entry with 7G8, with AA1029, in the experiment with C2A, in the experiment on CP192, in the experiment with CP194 and in the experiment with CP203 was “inactive” throughout. Further, the Potency entry with CP217, in the experiment with CP237, with CP266, with CP268, with CP269 and in the experiment on CP291 was “inactive” each time. The Potency entry in the experiment on CP315, in the experiment on CP329, in the experiment on DIV30, in the experiment on HB3, in the experiment on JCK and in the experiment with P94_40 was “inactive” each time. Besides, the Potency entry in the experiment with PC26 and in the experiment on TAB109 was “inactive” in each case.

For the compound `CC(=O)OCC1=C(C(=O)O)N2C(=O)C(NC(=O)Cc3ccccc3)C2SC1` (stereo unspecified), the Potency result in the experiment on 7G8, with AA1029, with C2A, in the experiment with CP192, in the experiment with CP194 and with CP203 was “inactive” each time. In addition, the Potency entry in the experiment on CP217, in the experiment with CP237, in the experiment on CP266, in the experiment on CP268, in the experiment on CP269 and with CP291 was “inactive” each time. For the same compound, the Potency entry in the experiment with CP315, in the experiment with CP329, with DIV30, in the experiment on HB3, in the experiment on JCK and in the experiment on P94_40 was “inactive” in each case. In addition, the Potency entry with PC26 and in the experiment with TAB109 was “inactive” each time.

With `C=CC1=C(C(=O)O)N2C(=O)[C@@H](NC(=O)C(N=O)c3csc(N)n3)[C@H]2SC1` (stereo partly specified), the Potency entry in the experiment on 7G8, with AA1029, in the experiment with C2A, with CP192, with CP194 and with CP203 was “inactive” throughout. Moreover, the Potency entry in the experiment on CP217, in the experiment with CP237, in the experiment with CP266, in the experiment with CP268, in the experiment with CP269 and in the experiment with CP291 was “inactive” throughout. The Potency result in the experiment with CP315, with CP329, in the experiment with DIV30, in the experiment with HB3, in the experiment with JCK and with P94_40 was “inactive” throughout. Moreover, the Potency entry in the experiment with PC26 and with TAB109 was “inactive” in each case.

`CCC(C)C1NC(=O)C(Cc2ccc(O)cc2)NC(=O)C(N)CSSCC(C(=O)N2CCCC2C(=O)NC(CC(C)C)C(=O)NCC(N)=O)NC(=O)C(CC(N)=O)NC(=O)C(CCC(N)=O)NC1=O` (stereo unspecified): the Potency entry in the experiment on 7G8, in the experiment on AA1029, in the experiment with C2A, with CP192, with CP194 and in the experiment with CP203 was “inactive” each time. Besides, the Potency result with CP217, in the experiment with CP237, with CP266, in the experiment with CP268, in the experiment on CP269 and with CP291 was “inactive” throughout. For the same compound, the Potency result in the experiment on CP315, in the experiment with CP329, in the experiment on DIV30, in the experiment with HB3, with JCK and with P94_40 was “inactive” each time. The Potency result in the experiment on PC26 and with TAB109 was “inactive” in each case.

As to `CCC1NC(=O)C(NC(=O)c2ncccc2O)C(C)OC(=O)C(c2ccccc2)NC(=O)C2CC(=O)CCN2C(=O)C(Cc2ccccc2)N(C)C(=O)C2CCCN2C1=O` (stereo unspecified), the Potency in the experiment on 7G8 was 8.91 µM (active). Moreover, the Potency entry in the experiment on AA1029, with C2A, with CP192, in the experiment with CP194, in the experiment on CP203 and with CP217 was “inactive” throughout. Besides, the Potency result in the experiment with CP237, in the experiment on CP266, with CP268, with CP269, with CP291 and with CP315 was “inactive” in each case. Moreover, the Potency result in the experiment with CP329, with DIV30, in the experiment on JCK, with PC26 and in the experiment with TAB109 was “inactive” in each case.
